Measurements: PubChem BioAssay (EPA / NIEHS)
Calls of active or inactive are those of the source. The calls were made as follows: active = hit-call score of the fitted dose curve at least 0.9, where 1 is the maximum; inactive = score below 0.9.

What was measured:
Settings in all cases: mRNA level, 48 h; actives raise or lower the signal
[1] = read-out: Heat shock 70 kDa protein 1 (HSPA1A), gene 3303; test: LTEA_HepaRG_HSPA1A: Life Technologies and Expression Analysis (LTEA) Assay for Heat shock 70 kDa protein 1 (HSPA1A) using HepaRG (AID 2283502)
In short: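 Differentiated human HepaRG cells in serum-free induction medium were exposed in duplicate for 48 h to eight concentrations (top 100 uM, half-log steps, 0.5% DMSO). HSPA1A mRNA was quantified by qRT-PCR, normalized to ACTB, GAPDH and POLR2A, and fitted bidirectionally against DMSO.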

[2] = read-out: Hypoxia-inducible factor 1-alpha (Homo sapiens) (UniProt Q16665); test: LTEA_HepaRG_HIF1A: Life Technologies and Expression Analysis (LTEA) Assay for Hypoxia-inducible factor 1 (HIF1A) Trancription factor using HepaRG (AID 2283503)
In short: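 HepaRG, 48 h exposure, 8-pt half-log series from 100 uM, 0.5% DMSO vehicle, duplicates. Readout: HIF1A transcript by qRT-PCR (Fluidigm array), housekeeping-normalised. Bidirectional curve fit vs DMSO baseline.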

[3] = read-out: 3-Hydroxy-3-Methylglutaryl-CoA Synthase 2 (HMGCS2), HMGCS2 (gene 3158); test: LTEA_HepaRG_HMGCS2: Life Technologies and Expression Analysis (LTEA) Assay for 3-Hydroxy-3-Methylglutaryl-CoA Synthase 2 (HMGCS2) using HepaRG (AID 2283504)
In short: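 Human HepaRG cells in serum-free induction medium were exposed in duplicate for 48 h to 8-point half-log series from 100 uM top in 0.5% DMSO. HMGCS2 mRNA measured by TaqMan qRT-PCR, normalised to ACTB, GAPDH, POLR2A; bidirectional fit versus DMSO.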

HGF (gene 3082) = test: LTEA_HepaRG_HGF: Life Technologies and Expression Analysis (LTEA) Assay for Hepatocyte Growth Facto (HGF) using HepaRG (AID 2283505)
In short: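 Differentiated HepaRG cells in serum-free induction medium exposed 48 h in duplicate, 8 half-log concentrations from 100 uM in 0.5% DMSO. HGF mRNA by qRT-PCR, normalised to ACTB, GAPDH, POLR2A; bidirectional fitting.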

[4] = read-out: Insulin Like Growth Factor 1 (IGF1), IGF1 (gene 3479); test: LTEA_HepaRG_IGF1: Life Technologies and Expression Analysis (LTEA) Assay for Insulin Like Growth Factor 1 (IGF1) using HepaRG (AID 2283506)
In short: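 Differentiated human HepaRG cells were dosed for 48 h in serum-free induction medium with 0.5% DMSO, eight half-log concentrations up to 100 uM, in duplicate. IGF1 mRNA was quantified by qRT-PCR normalized to ACTB, GAPDH, POLR2A; bidirectional fitting versus DMSO.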

[5] = read-out: Intercellular Adhesion Molecule 1 (ICAM1), ICAM1 (gene 3383); test: LTEA_HepaRG_ICAM1: Life Technologies and Expression Analysis (LTEA) Assay for Intercellular Adhesion Molecule 1 (ICAM1) using HepaRG (AID 2283507)
In short: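 Differentiated human HepaRG cells in serum-free induction medium exposed 48 h in duplicate to 8 half-log concentrations (top 100 uM, 0.5% DMSO). ICAM1 mRNA quantified by TaqMan qRT-PCR, normalized to ACTB, GAPDH and POLR2A; bidirectional fitting versus DMSO.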

[6] = read-out: Insulin-like growth factor-binding protein 1 (IGFBP1), IGFBP1 (gene 3484); test: LTEA_HepaRG_IGFBP1: Life Technologies and Expression Analysis (LTEA) Assay for Insulin-like growth factor-binding protein 1 (IGFBP1) using HepaRG (AID 2283508)
In short: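 HepaRG cells, plated 48 h then switched to serum-free induction medium, exposed in duplicate for 48 h to 8-point half-log series from 100 uM in 0.5% DMSO. mRNA measured by qRT-PCR, normalized to ACTB/GAPDH/POLR2A; bidirectional fit versus DMSO.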

[7] = read-out: Interleukin 6 (IL6), IL6 (gene 3569); test: LTEA_HepaRG_IL6: Life Technologies and Expression Analysis (LTEA) Assay for Interleukin 6 (IL6) using HepaRG (AID 2283509)
In short: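 HepaRG, ~100,000 cells/well, 48 h pre-culture; serum-free induction medium; cmpd 8-pt half-log from 100 uM, 0.5% DMSO, duplicate, 48 h. Lysis in RLT, TaqMan qRT-PCR; gain or loss vs DMSO.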

[8] = read-out: Interleukin 6 Receptor (IL6R), IL6R (gene 3570); test: LTEA_HepaRG_IL6R: Life Technologies and Expression Analysis (LTEA) Assay for Interleukin 6 Receptor (IL6R) using HepaRG (AID 2283510)
In short: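 Differentiated human HepaRG cells, plated 48 h then switched to serum-free induction medium, were dosed in duplicate for 48 h at eight half-log concentrations up to 100 uM in 0.5% DMSO. IL6R mRNA quantified by qRT-PCR, normalized to ACTB/GAPDH/POLR2A; bidirectional fit versus DMSO.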

[9] = read-out: Keratin 19 (KRT19), KRT19 (gene 3880); test: LTEA_HepaRG_KRT19: Life Technologies and Expression Analysis (LTEA) Assay for Keratin 19 (KRT19) using HepaRG (AID 2283512)
In short: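 Differentiated HepaRG cells in serum-free induction medium, exposed 48 h in duplicate to 8 half-log concentrations up to 100 uM in 0.5% DMSO. KRT19 mRNA by qRT-PCR, normalized to ACTB, GAPDH, POLR2A; bidirectional fit vs DMSO.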

[10] = read-out: JUN Transcription Factor, JUN (gene 3725); test: LTEA_HepaRG_JUN: Life Technologies and Expression Analysis (LTEA) Assay for JUN Transcription Factor using HepaRG (AID 2283513)
In short: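 Differentiated HepaRG cells were exposed to chemicals for 48 h in serum-free induction medium, 8 concentrations from 100 uM in half-log steps, 0.5% DMSO vehicle, in duplicate. JUN mRNA was quantified by TaqMan qRT-PCR, normalized to ACTB, GAPDH, POLR2A.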

[11] = read-out: Lipase C (LIPC), LIPC (gene 3990); test: LTEA_HepaRG_LIPC: Life Technologies and Expression Analysis (LTEA) Assay for Lipase C (LIPC) using HepaRG (AID 2283514)
In short: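 Read-out is LIPC transcript level by TaqMan qRT-PCR, normalized to three housekeeping genes, after 48 h chemical treatment of human HepaRG liver cells. Curves span eight concentrations topping at 100 uM; activity in either direction scored relative to 0.5% DMSO.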

[12] = read-out: matrix metalloproteinase-10 (MMP10), MMP10 (gene 4319); test: LTEA_HepaRG_MMP10: Life Technologies and Expression Analysis (LTEA) Assay for matrix metalloproteinase-10 (MMP10) using HepaRG (AID 2283517)
In short: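 Gain or loss of MMP10 mRNA is fitted relative to the 0.5% DMSO vehicle. The human hepatic line HepaRG receives a 48-hour serum-free exposure, in duplicate, with a maximum concentration of 100 uM.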

MYC, MYC (gene 4609) = test: LTEA_HepaRG_MYC: Life Technologies and Expression Analysis (LTEA) Assay for MYC using HepaRG (AID 2283518)
In short: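 Differentiated HepaRG cells exposed 48 h in serum-free induction medium to 8 concentrations (top 100 uM, half-log steps; 0.5% DMSO), duplicate. MYC mRNA measured by Fluidigm qRT-PCR, normalized to ACTB, GAPDH, POLR2A; bidirectional fit versus DMSO.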

[13] = read-out: matrix metalloproteinase-3 (MMP3), MMP3 (gene 4314); test: LTEA_HepaRG_MMP3: Life Technologies and Expression Analysis (LTEA) Assay for matrix metalloproteinase-3 (MMP3) using HepaRG (AID 2283519)
In short: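 HepaRG, human; 48 h dosing, 8 conc. (max 100 uM, half-log), duplicate, 0.5% DMSO. Readout: MMP3 transcript by Fluidigm TaqMan qRT-PCR, ACTB/GAPDH/POLR2A-normalised. Gain or loss fitted vs DMSO.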

[14] = read-out: Paternally Expressed 10 (PEG10), PEG10 (gene 23089); test: LTEA_HepaRG_PEG10: Life Technologies and Expression Analysis (LTEA) Assay for Paternally Expressed 10 (PEG10) using HepaRG (AID 2283520)
In short: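 Differentiated HepaRG cells, plated 48 h then switched to serum-free induction medium, were exposed in duplicate for 48 h to eight half-log concentrations topping at 100 uM in 0.5% DMSO. PEG10 mRNA was quantified by TaqMan qRT-PCR, normalised to ACTB, GAPDH and POLR2A.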

[15] = read-out: Nuclear factor NF-kappa-B p105 subunit (Homo sapiens) (UniProt P19838); test: LTEA_HepaRG_NFKB1: Life Technologies and Expression Analysis (LTEA) Assay for Nuclear Factor Kappa B Subunit 1 (NFKB1) using HepaRG (AID 2283521)
In short: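 HepaRG, 48 h exposure; 8-pt half-log series from 100 uM in 0.5% DMSO; duplicates. Readout: NFKB1 mRNA by qRT-PCR (Fluidigm arrays), housekeeping-normalized. Gain/loss fit vs DMSO baseline.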

[16] = read-out: Potassium channel subfamily K member 1 (KCNK1), KCNK1 (gene 3775); test: LTEA_HepaRG_KCNK1: Life Technologies and Expression Analysis (LTEA) Assay for Potassium channel subfamily K member 1 (KCNK1) using HepaRG (AID 2283511)
In short: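 Gain or loss of KCNK1 mRNA is the read-out, quantified by qRT-PCR against three housekeeping genes after 48 h chemical treatment of human HepaRG liver cells. Concentrations ran from 100 uM downward in half-log steps, vehicle 0.5% DMSO.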

[17] = read-out: Lipoprotein lipase (LPL), LPL (gene 4023); test: LTEA_HepaRG_LPL: Life Technologies and Expression Analysis (LTEA) Assay for Lipoprotein lipase (LPL) using HepaRG (AID 2283515)
In short: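 Read-out is LPL transcript level by qRT-PCR, normalized to three housekeeping genes and fitted bidirectionally against the DMSO control. Human HepaRG cells received chemicals for 48 h at up to 100 uM.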

[18] = read-out: MicroRNA 122 (MIR122), gene 406906; test: LTEA_HepaRG_MIR122: Life Technologies and Expression Analysis (LTEA) Assay for MicroRNA 122 (MIR122) using HepaRG (AID 2283516); also: the transcript read is the microRNA miR-122
In short: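 Differentiated human HepaRG cells were exposed 48 h in serum-free induction medium to eight half-log concentrations (top 100 uM, 0.5% DMSO). Transcript level was measured by TaqMan qRT-PCR, normalized to ACTB, GAPDH and POLR2A, and fitted bidirectionally versus DMSO.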

Measured: AC50

Chain of Nuclear factor NF-kappa-B p105 subunit (Homo sapiens) (P19838 whole entry, looked up): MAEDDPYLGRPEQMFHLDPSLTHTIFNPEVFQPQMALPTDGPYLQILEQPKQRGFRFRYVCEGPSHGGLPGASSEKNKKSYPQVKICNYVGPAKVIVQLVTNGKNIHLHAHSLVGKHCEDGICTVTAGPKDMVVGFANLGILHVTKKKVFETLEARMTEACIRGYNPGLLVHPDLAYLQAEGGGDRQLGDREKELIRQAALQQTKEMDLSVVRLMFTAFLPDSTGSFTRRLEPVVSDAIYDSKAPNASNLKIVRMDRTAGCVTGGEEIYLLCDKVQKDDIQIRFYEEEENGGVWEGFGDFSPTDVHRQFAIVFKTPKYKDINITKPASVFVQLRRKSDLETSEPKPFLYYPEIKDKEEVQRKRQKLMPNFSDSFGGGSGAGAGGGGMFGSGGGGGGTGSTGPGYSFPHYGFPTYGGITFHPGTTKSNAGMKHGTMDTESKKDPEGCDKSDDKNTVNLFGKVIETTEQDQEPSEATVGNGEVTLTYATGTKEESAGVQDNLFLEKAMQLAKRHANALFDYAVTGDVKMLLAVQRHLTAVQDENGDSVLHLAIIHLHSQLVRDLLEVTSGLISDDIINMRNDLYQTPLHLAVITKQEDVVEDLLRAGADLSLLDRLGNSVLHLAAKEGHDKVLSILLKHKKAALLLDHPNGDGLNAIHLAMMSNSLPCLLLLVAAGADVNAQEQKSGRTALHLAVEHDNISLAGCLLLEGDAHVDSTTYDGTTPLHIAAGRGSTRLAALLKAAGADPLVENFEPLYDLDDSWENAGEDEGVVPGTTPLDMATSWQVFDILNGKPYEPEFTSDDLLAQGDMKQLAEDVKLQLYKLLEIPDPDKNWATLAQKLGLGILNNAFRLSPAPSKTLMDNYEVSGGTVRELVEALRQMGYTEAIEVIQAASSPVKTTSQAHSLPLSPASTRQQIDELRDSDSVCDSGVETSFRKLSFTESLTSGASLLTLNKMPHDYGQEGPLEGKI
Chain of Hypoxia-inducible factor 1-alpha (Homo sapiens) (Q16665 whole entry, looked up): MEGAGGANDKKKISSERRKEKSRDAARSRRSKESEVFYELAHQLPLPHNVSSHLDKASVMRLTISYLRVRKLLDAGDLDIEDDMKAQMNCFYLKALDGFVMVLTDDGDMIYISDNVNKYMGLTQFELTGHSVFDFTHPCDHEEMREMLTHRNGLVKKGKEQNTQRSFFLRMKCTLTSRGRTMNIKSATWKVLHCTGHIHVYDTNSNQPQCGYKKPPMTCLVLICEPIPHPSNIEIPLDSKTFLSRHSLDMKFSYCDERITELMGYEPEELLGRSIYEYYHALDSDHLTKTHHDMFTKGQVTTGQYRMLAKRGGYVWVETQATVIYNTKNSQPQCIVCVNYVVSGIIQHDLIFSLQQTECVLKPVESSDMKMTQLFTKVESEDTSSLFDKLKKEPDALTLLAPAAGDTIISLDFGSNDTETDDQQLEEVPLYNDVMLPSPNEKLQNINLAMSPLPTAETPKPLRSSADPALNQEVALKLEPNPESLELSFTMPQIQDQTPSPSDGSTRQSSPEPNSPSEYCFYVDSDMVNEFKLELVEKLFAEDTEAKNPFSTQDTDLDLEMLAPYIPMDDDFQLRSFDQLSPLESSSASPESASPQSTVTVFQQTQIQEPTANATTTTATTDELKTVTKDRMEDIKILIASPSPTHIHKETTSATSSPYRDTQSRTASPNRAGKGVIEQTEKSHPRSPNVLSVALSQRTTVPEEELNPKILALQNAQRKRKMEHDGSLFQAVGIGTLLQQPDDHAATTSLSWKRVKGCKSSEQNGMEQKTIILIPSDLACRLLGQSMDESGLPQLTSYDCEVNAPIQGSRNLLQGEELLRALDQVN

Clc1ccc(C(c2ccc(Cl)cc2)C(Cl)Cl)cc1
inactive: [1] | [2] | [3] | HGF (gene 3082) | [4] | [5] | [6] | [7] | [8] | [9] | [10] | [11] | [12] | MYC, MYC (gene 4609) | [13] | [14] | [15]

COC(=O)c1ccccc1N
inactive: [1] | [2] | [3] | HGF (gene 3082) | [4] | [5] | [6] | [8] | [16] | [9] | [10] | [11] | [17] | [18] | [12] | MYC, MYC (gene 4609) | [13] | [14] | [15]

CC(C)(C)OOC(C)(C)CCC(C)(C)OOC(C)(C)C
inactive: [1] | [2] | [3] | HGF (gene 3082) | [4] | [5] | [6] | [7] | [8] | [16] | [9] | [10] | [11] | [17] | [12] | MYC, MYC (gene 4609) | [13] | [14]

Cc1ccc(N)c(N)c1
active: [9] 32.8 µM
inactive: [1] | [2] | [3] | HGF (gene 3082) | [4] | [5] | [6] | [7] | [8] | [10] | [11] | [17] | [18] | [12] | MYC, MYC (gene 4609) | [13] | [14] | [15]
